dFosB act-1: mouse delta FosB homodimer activation; P13346; AID 493131; 0.99% of 340,000 active; purified delta FosB, TAMRA-CDK5 oligo fluorescence polarization; percent of positive-control signal above neutral wells; activation, % at 25 µM;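 active = mean activation above about 17%, with every replicate also reaching it, limit read from the data, passing the limit was not always enough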
Target sequence (P13346 whole entry, looked up): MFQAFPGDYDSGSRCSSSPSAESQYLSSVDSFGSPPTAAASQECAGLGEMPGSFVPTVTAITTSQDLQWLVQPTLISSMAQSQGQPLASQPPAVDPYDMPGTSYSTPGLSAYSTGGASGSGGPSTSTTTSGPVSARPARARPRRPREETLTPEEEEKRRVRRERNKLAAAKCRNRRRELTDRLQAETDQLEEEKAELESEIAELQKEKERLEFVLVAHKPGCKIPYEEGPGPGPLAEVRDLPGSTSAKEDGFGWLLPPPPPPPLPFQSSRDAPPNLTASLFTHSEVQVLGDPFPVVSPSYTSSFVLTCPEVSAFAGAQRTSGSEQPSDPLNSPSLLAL
Platelet DG rel: modulates dense granule release in human platelets | 0.22% of 300,000 active | inhibition, %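 (compounds screened at 7.5 µM in platelet-rich plasma)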 | human platelet-rich plasma, SFLLRN dense granule ATP release, luminescence | AID 1663;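 active = mean replicate score, as percent of positive control, at or above 50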
HSF1 inhib: HSF1 inhibition; NIH3T3-HGL HSE-luciferase, MG132-induced, luminescence 8 h; active compounds read low; activity change, negative = inhibition, % at 7.5 µM (by protocol); 0.77% of 300,000 active; AID 2098;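 active = more than half of replicate wells show activity change below -50%, luminescence cut by over half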;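 note: luciferase reports HSF-1 transcriptional activity via heat shock element; 0% = median of DMSO wells and -100% = zero luminescence signal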
HSF1 activator: increases HSF-1 driven luciferase reporter signal | NIH3T3-HGL HSF-1 luciferase reporter, MG132, 8 h; 100% = twice DMSO control signal | activation, % at 9 µM | 1.7% of 300,000 active | AID 504408;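 active = mean replicate activation of at least 50% with a set share of replicates each reaching 50%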;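 note: 0% = median of the neutral control wells and 100% = twice that signal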
HSP90 refold inh: blocks HSP90-mediated luciferase refolding in reticulocyte lysate; Rabbit reticulocyte lysate, luciferase refolding luminescence, 3 h; 0.91% of 290,000 active; AID 1789; inhibition, % at 5.6 µM;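 active = inhibition above the screen-wide mean plus 3 SD, computed separately per campaign, cut at about 16% in these data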;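 note: 0% = DMSO wells and 100% = 60 µM geldanamycin wells; inhibitors lower the luminescence because luciferase stays unfolded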
MPTP block: inhibitors of mitochondrial permeability transition pore; isolated mouse mitochondria, Ca2+ swelling absorbance, 30 min; inhibition, % at 10 µM; 1.4% of 360,000 active;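 active = inhibition of 50% or more, scaled per plate between neutral and stimulator controls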;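 note: 0% = DMSO wells given calcium and 100% = 1 mM EGTA wells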
dFosB act-2: enhances mouse delta FosB homodimer binding to DNA; shares compounds with dFosB act-1; purified delta FosB, TAMRA-CDK5 oligo fluorescence polarization; normalised: neutral wells 0, positive control 100; activation, % at 24.9 µM; 2,400 tested, under 10 active;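 active = highest replicate activation at or above 34% and every replicate reaching that threshold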;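 note: higher polarization means more probe DNA bound by delta FosB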
* = called active by the depositor. The list is not random: actives were taken first. Their share in the collection is about 4.9%.

Results for COc1ccc(NC(=O)c2ccc(NC(=O)CCS(=O)(=O)c3cccs3)cc2)cc1 ?
dFosB act-1: 30*; Platelet DG rel: -3; HSF1 inhib: -8; HSF1 activator: -1; HSP90 refold inh: -4; MPTP block: 1; dFosB act-2: -4

What do the screens show for `Cc1ccc(-n2ncc3c(=O)n(CC(=O)N(C)C)cnc32)cc1C`?
dFosB act-1: 2; Platelet DG rel: 1; HSF1 inhib: 3; HSF1 activator: 8; HSP90 refold inh: -3; MPTP block: -2

What do the screens show for `O=C(c1ccco1)N1CCN(CCOCCOc2cccc3ccccc23)CC1`?
dFosB act-1: 1; Platelet DG rel: -1; HSF1 inhib: 3; HSF1 activator: -2; HSP90 refold inh: -2; MPTP block: 2

How did O=C(Nc1ccc(Cl)c(Cl)c1)c1ccc(Cl)c(Cl)c1 do in these assays?
dFosB act-1: 33*; Platelet DG rel: -3; HSF1 inhib: 28; HSF1 activator: 44; HSP90 refold inh: -1; MPTP block: 23; dFosB act-2: 2

How did COC(=O)C1CCN(C(=O)/C=C/c2ccc(OC)cc2)CC1 do in these assays?
dFosB act-1: -2; Platelet DG rel: 7; HSF1 inhib: 10; HSF1 activator: 24; HSP90 refold inh: -6; MPTP block: 0

Results for CC(=O)c1cccc(NC(=O)CC2S/C(=N/N=C/c3ccccc3)NC2=O)c1 (configuration not stated) ?
dFosB act-1: 49*; Platelet DG rel: 4; HSF1 inhib: -4; HSF1 activator: 19; HSP90 refold inh: 2; MPTP block: 1; dFosB act-2: 3

How did O=C(NC(C(=O)N/N=C/c1cccc2ccccc12)c1n[nH]c(=O)c2ccccc12)c1ccccc1 (configuration not stated) do in these assays?
dFosB act-1: 28*; Platelet DG rel: -13; HSF1 inhib: 29; HSF1 activator: 34; HSP90 refold inh: 2; MPTP block: 1; dFosB act-2: 8

How did O=C(Nc1ccc(CN2CCOCC2)cc1)c1ccc(-c2cccc([N+](=O)[O-])c2)o1 do in these assays?
dFosB act-1: 17*; Platelet DG rel: 5; HSF1 inhib: -1; HSF1 activator: 5; HSP90 refold inh: -6; MPTP block: 0; dFosB act-2: 1

Results for Cc1cc(NC(=O)CSc2nc(-c3ccco3)cc(C(F)(F)F)n2)no1 ?
dFosB act-1: 3; Platelet DG rel: -3; HSF1 inhib: -10; HSF1 activator: -24; HSP90 refold inh: -2; MPTP block: 6

How did Cc1ccc2c(c1)c1c(n2CC(O)Cn2nc(C)c(Br)c2C)C(=O)CCC1 (configuration not stated) do in these assays?
dFosB act-1: -3; Platelet DG rel: -17; HSF1 inhib: 12; HSF1 activator: -1; HSP90 refold inh: 1; MPTP block: 26

What do the screens show for `CCc1ccc(-n2nnnc2SCC(=O)Nc2ccc(NC(C)=O)cc2)cc1`?
dFosB act-1: 18*; Platelet DG rel: 0; HSF1 inhib: 3; HSF1 activator: 12; HSP90 refold inh: 2; MPTP block: 0; dFosB act-2: 8

Results for Nc1n[nH]c(-c2ccc([N+](=O)[O-])cc2[N+](=O)[O-])n1 ?
dFosB act-1: 0; Platelet DG rel: -1; HSF1 inhib: -24; HSF1 activator: -39; HSP90 refold inh: -4; MPTP block: 1

How did Cc1c(C(=O)N2CCCC2)c(S(=O)(=O)Nc2ccccc2)c(C)n1C do in these assays?
dFosB act-1: -10; Platelet DG rel: -53; HSF1 inhib: 1; HSF1 activator: 5; HSP90 refold inh: 0; MPTP block: -1

Results for Cc1ccc(S(=O)(=O)NNC(=O)c2c(O)c3ccccc3[nH]c2=O)cc1 ?
dFosB act-1: 21*; Platelet DG rel: 13; HSF1 inhib: -7; HSF1 activator: -14; HSP90 refold inh: 2; MPTP block: 3; dFosB act-2: 1

How did Cc1ccc(C)c(NC(=O)Cn2cc(C(=O)C3CC3)c3ccccc32)c1 do in these assays?
dFosB act-1: 72*; Platelet DG rel: 2; HSF1 inhib: 2; HSF1 activator: -12; HSP90 refold inh: 2; MPTP block: 2; dFosB act-2: 0

Screening data (PubChem BioAssay)
